Compound activity as filed in PubChem.
Beta apoptosis = beta cell apoptosis inhibition. 0.8% of 300,000 active. INS-1E cytokine-induced death, ATP luminescence, 48 h; percent of positive-control rescue, neutral wells zero. protection from apoptosis, % (no concentration beside the values). AID 435005;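 active = Every replicate reaches about 75%, or at least half do and their mean reaches it too, limit read from the data; inconclusive = At least half of replicates reach the limit but their mean does not; inactive = Under half of replicates reach the limit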;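 also: 0% = cytokine-treated negative control wells and 100% = positive control rescue; higher means more ATP so stronger rescue from cytokine killing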
Mdm2-MdmX inh = inhibitors of human Mdm2/MdmX interaction | O15151+Q00987 | SaOS-2 split-luciferase Mdm2/MdmX complementation, luminescence | inhibition, % at 8 µM | 3% of 330,000 active | AID 485346;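 active = inhibition of at least 50% at 8 µM in the primary screen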
Target sequence (O15151 whole entry, looked up): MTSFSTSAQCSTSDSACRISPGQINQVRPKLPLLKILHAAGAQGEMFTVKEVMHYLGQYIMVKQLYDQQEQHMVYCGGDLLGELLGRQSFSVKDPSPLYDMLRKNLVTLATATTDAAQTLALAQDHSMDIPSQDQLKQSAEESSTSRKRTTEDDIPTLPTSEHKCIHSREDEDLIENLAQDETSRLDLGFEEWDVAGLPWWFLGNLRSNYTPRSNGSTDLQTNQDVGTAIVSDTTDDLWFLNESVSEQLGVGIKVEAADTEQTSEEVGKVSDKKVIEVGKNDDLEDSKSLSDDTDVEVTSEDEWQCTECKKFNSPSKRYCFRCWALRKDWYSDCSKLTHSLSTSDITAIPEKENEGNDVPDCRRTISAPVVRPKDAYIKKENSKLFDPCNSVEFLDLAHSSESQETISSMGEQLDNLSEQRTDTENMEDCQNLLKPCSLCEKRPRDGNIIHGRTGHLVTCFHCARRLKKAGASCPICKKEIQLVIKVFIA
Target sequence (Q00987 whole entry, looked up): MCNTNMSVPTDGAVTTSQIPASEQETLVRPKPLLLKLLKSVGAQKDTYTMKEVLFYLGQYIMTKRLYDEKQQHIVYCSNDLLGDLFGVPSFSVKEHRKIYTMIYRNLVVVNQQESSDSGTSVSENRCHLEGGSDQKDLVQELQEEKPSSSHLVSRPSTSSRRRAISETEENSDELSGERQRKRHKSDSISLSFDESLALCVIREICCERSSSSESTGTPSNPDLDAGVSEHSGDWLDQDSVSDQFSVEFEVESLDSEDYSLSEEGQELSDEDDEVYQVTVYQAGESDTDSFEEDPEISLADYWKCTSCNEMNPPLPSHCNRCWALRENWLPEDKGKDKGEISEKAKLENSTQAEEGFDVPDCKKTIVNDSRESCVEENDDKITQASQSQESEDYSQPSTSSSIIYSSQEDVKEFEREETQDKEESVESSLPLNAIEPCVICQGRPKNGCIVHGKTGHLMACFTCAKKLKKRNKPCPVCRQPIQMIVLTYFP
Gli-Sufu antag = blocks Gli-Sufu signaling in a luciferase reporter; Sufu-KO-LIGHT fibroblasts, Gli luciferase reporter luminescence; inhibition, % at 5 µM; 0.74% of 340,000 active; AID 588413;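 active = inhibition above about 55%, limit read from the data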;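 also: 0% = DMSO-treated cells and 100% = wells with medium but no cells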
Jurkat NFkB inh = inhibitors of the PMA/ionomycin-induced NF-kB reporter in Jurkat cells; 0.53% of 330,000 active; PMA/ionomycin-induced NF-kB luciferase reporter, luminescence; inhibition, % at 4 µM; in the data active = inhibition above about 50%
697 NFkB inh = inhibitors of the PMA/ionomycin-induced NF-kB reporter in 697 B cells; AID 435022; 0.33% of 330,000 active; 697 B-cell NF-kB luciferase reporter, 16 h; inhibition, % at 4 µM; in the data active = inhibition above about 35%
CSC inhib = blocks cancer stem cells; cancer stem cell-like cells viability, luminescence; inhibition, % at 7.5 µM; 1.1% of 300,000 active; in the data active = inhibition above about 75%; inconclusive = no clear call, values can overlap the other calls; tested in HMLE shEcad cells
Mdm2-MdmX conf = human Mdm2/MdmX binding inhibition, confirmed | shares compounds with Mdm2-MdmX inh | AID 489028 | 55% of 10,000 active | inhibition, % at 8 µM | luminescent assay; in the data active = inhibition above about 40%
Full FLuc ctr = counter-screen for Mdm2/MdmX inhibitors: full-length luciferase | shares compounds with Mdm2-MdmX inh | SaOS-2 full-length luciferase counterscreen, luminescence | inhibition, % at 8 µM | 77% of 6,200 active;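 active = mean inhibition at 8 µM reaching about 37%, which flags the compound as non-specific, limit read from the data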;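 also: p53-null SaOS-2 cells with luciferase driven by a doxycycline-inducible promoter; compound on cells about two nights before reading with doxycycline added after day one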
Starred values were filed as active, the others as inactive; ? = inconclusive; . = not tested or not shown. Sampled rows, rich in hits. Any-hit rate of the full collection: about 4.5%.

SMILES	Beta apoptosis	Mdm2-MdmX inh	Gli-Sufu antag	Jurkat NFkB inh	697 NFkB inh	CSC inhib	Mdm2-MdmX conf	Full FLuc ctr
Cc1c(C(=O)N(C)C(C)c2ccccn2)oc2c(F)cccc12 (stereo not drawn)	9.6	-18.3	-0.2	-36.3	-43.6	8.9	.	.
C=CCn1c2ccccc2c2n[nH]c(=S)nc21	.	6.3	9.3	-3.5	-1.7	.	.	.
CCc1cc2c(SCC(=O)Nc3ccc(NC(C)=O)cc3)ncnc2s1	0.6	17.9	0.5	8.2	13.8	-2.2	.	.
Cc1cc(C(=O)CCl)c(C)n1-c1c(C)n(C)n(-c2ccccc2)c1=O	-24.1	51.3*	5.4	10.6	15.6	17.7	35.3	.
O=C(NCCCN1CCOCC1)c1ccc(Sc2ccccc2Cl)c([N+](=O)[O-])c1	11.9	22.2	10.7	-23.1	-6.5	52.2	.	.
Fc1ccc(Oc2nc(-c3ccccn3)nc3ccccc23)cc1	76.6*	56.9*	-28.8	-10.0	-35.4	-6.6	5.5	.
Cc1cc(NC(=O)c2cc(-c3ccccn3)nc3ccc(Br)cc23)no1	27.9	66.4*	1.7	3.6	-8.4	18.1	23.1	.
CC(=O)c1cccc(OCC(=O)Nc2cccc(C(=O)Nc3c(C)n(C)n(-c4ccccc4)c3=O)c2)c1	-6.6	2.6	0.6	-12.1	-2.1	.	.	.
CCOC(=O)N1CCN(S(=O)(=O)c2cc(-c3nn4c(C)nnc4c4ccccc34)ccc2C)CC1	0.8	58.5*	0.3	6.2	24.1	10.1	6.0	.
CN(C)CCCN(C(=O)CCSc1ccccc1)c1nc2cc3c(cc2s1)OCO3	-12.0	53.1*	12.4	10.0	12.6	24.7	37.6	.
CCOC(CCNC(=O)c1cc(-c2cccs2)nc2ccccc12)OCC	2.8	16.3	5.8	-5.3	12.5	-0.1	.	.
CCn1c(=O)c2sccc2n(Cc2ccc(C)cc2)c1=O	-0.2	28.3	11.7	2.2	-5.1	16.5	.	.
Fc1cc(NC(=S)NCc2ccc(CNC(=S)Nc3ccc(Cl)c(F)c3)cc2)ccc1Cl	16.2	50.1*	-4.1	-7.4	10.4	7.0	5.2	.
Cc1ccc(S(=O)(=O)n2ccc3c2CCCC3=O)cc1	-0.8	37.3	21.2	-2.3	13.6	-6.1	.	.
COc1ccc(C(CCNC(C)c2ccccc2)C(C)C)cc1 (stereo not drawn)	6.4	54.5*	-22.0	4.5	8.2	3.8	30.2	.
O=C(Nc1ccc2c(c1)OCO2)c1cc(-c2ccc(O)cc2)on1	.	83.7*	-15.3	-16.2	-17.7	101.2*	-25.2	.
O=[N+]([O-])c1cc(Cl)cc(/C=N/Nc2nc3ccccc3s2)c1O	8.2	79.7*	1.9	-19.3	-16.2	47.3	-0.9	.
CC(=O)[C@@]1(O)CC[C@H]2[C@@H]3CCC4=CC(=O)CC[C@]4(C)[C@H]3CC[C@@]21C	.	-17.6	-7.5	0.4	-20.4	-13.4	.	.
c1ccc(-c2nc(N3CCOCC3)c3ccccc3n2)nc1	30.8	43.1	-1.7	-16.1	-39.5	-9.6	.	.
Clc1ccc(-c2ccc(/C=N/Nc3nncc(-c4ccccc4)n3)o2)cc1	-0.8	50.3*	-0.2	-5.3	-3.6	-6.8	27.1	.
CC(C)CN(C(=O)c1cccc(S(=O)(=O)N2CCN(C)CC2)c1)C1CCS(=O)(=O)C1 (stereo not drawn)	-2.6	5.6	-2.4	5.2	4.8	-15.6	.	.
c1ccc(CSc2ncnc3sccc23)cc1	1.5	-7.2	-10.0	-1.1	6.9	-2.3	.	.
O=C(CN1C(=O)/C(=C\c2cccc(Br)c2)Oc2ccccc21)NCCCN1CCOCC1	.	63.2*	-2.4	-13.8	5.1	34.6	10.7	.
Oc1ccc(Nc2nc(-c3ccccc3O)nc3ccccc23)cc1	-1.5	54.0*	3.5	-4.2	1.3	83.0*	24.1	.
C[C@@H]1CC=C[C@H]2[C@H]1C(=O)N(Cc1ccccc1)[C@H]2c1ccc(-c2ccc(N(C)C)cc2)cc1F	4.4	34.9	-2.5	-2.4	27.3	33.7	.	.
SMILES	Beta apoptosis	Mdm2-MdmX inh	Gli-Sufu antag	Jurkat NFkB inh	697 NFkB inh	CSC inhib	Mdm2-MdmX conf	Full FLuc ctr
CC(C)(C)c1nc(NC(=O)Nc2ccccc2)sc1Br	9.1	66.0*	-31.2	-84.6	-60.8	3.5	3.9	.
O=C1Nc2ccccc2O/C1=C\c1c(F)cccc1Cl	2.4	60.0*	13.2	12.9	9.4	14.6	42.0*	60.2*
COc1ccc(Nc2c3c(nc4c(-c5ccccc5)c(C)nn24)CCC3)cc1	-1.2	51.9*	0.0	0.9	11.3	.	22.1	.
Cc1c(C(=O)NC(=S)Nc2ccc(NC(=O)c3cccs3)cc2)oc2ccccc12	11.5	62.0*	-3.2	8.3	-4.4	11.3	10.8	.
Cc1cccc(C(=O)N[C@H](C(=O)Nc2ncc(C)s2)C(C)C)c1	75.5*	67.9*	-92.7	5.0	-30.1	78.7*	63.8*	98.9*
COc1ccc2nc(NC(=O)C3CCN(S(=O)(=O)c4cccs4)CC3)sc2c1	3.1	52.3*	8.8	0.8	-20.6	22.9	14.8	.
COc1ccc(/C=C/C(O)=C2/C(=O)N(C)C3(C)CC2c2ccccc2O3)cc1 (stereo not drawn)	-4.2	72.8*	22.1	-3.6	4.4	29.5	31.1	.
CCN1C[C@@H]2[C@@H]3C(=O)N(Cc4ccccc4)C(=O)[C@@H]3[C@](CC)(C(=O)OC)N2C1=NC	.	11.7	-1.2	.	13.3	.	.	.
CC(C)(C)C1CCC2(CC1)C(C#N)=C(SCC(=O)Nc1ccccc1)NC(=O)C2C#N (stereo not drawn)	45.2	91.8*	15.8	6.6	7.4	66.0	75.2*	58.9*
O=C(CC(C(=O)O)c1cccc(Br)c1)c1ccc(Cl)cc1 (stereo not drawn)	-3.1	21.2	-5.1	-2.6	3.1	0.1	.	.
CCC(C(=O)NCCCN(CC)Cc1ccccc1)n1nc(C)c2sc3ccccc3c2c1=O (stereo not drawn)	1.5	44.9	22.8	-2.5	-6.0	-6.4	.	.
C/C(=N/OC(=O)c1c(-c2ccccc2Cl)noc1C)c1cnccn1	-4.5	14.3	-1.4	6.6	-12.1	0.7	.	.
CC1(C)Cc2cccc(OCC(=O)Nc3cc(S(C)(=O)=O)ccc3Cl)c2O1	-5.4	-18.8	-6.6	-17.5	-5.4	10.0	.	.
COc1ccc(-c2nc3ccc(C)cn3c2NCc2ccccc2)cc1SC1CCCCC1	99.4*	52.9*	30.0	10.4	2.0	-9.6	31.3	.
COc1cccc(-n2sc3c(c2=S)-c2cc(OC)ccc2NC3(C)C)c1	1.4	50.5*	8.5	-3.4	-19.5	-14.6	38.9	76.2*
